From PubChem BioAssay (EPA / NIEHS)
The source made the active and inactive calls. The calls were made as follows: active = hit-call score of the fitted dose curve at least 0.9, where 1 is the maximum; inactive = score below 0.9.

Legend:
Conditions in all cases: mRNA level, 48 h; actives raise or lower the signal
MYC, MYC (gene 4609) = assay: LTEA_HepaRG_MYC: Life Technologies and Expression Analysis (LTEA) Assay for MYC using HepaRG (AID 2283518)
Procedure, shortened: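 Differentiated HepaRG cells exposed 48 h in serum-free induction medium to 8 concentrations (top 100 uM, half-log steps; 0.5% DMSO), duplicate. MYC mRNA measured by Fluidigm qRT-PCR, normalized to ACTB, GAPDH, POLR2A; bidirectional fit versus DMSO.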

[1] = read-out: matrix metalloproteinase-3 (MMP3), MMP3 (gene 4314); assay: LTEA_HepaRG_MMP3: Life Technologies and Expression Analysis (LTEA) Assay for matrix metalloproteinase-3 (MMP3) using HepaRG (AID 2283519)
Procedure, shortened: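 HepaRG, human; 48 h dosing, 8 conc. (max 100 uM, half-log), duplicate, 0.5% DMSO. Readout: MMP3 transcript by Fluidigm TaqMan qRT-PCR, ACTB/GAPDH/POLR2A-normalised. Gain or loss fitted vs DMSO.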

[2] = read-out: Paternally Expressed 10 (PEG10), PEG10 (gene 23089); assay: LTEA_HepaRG_PEG10: Life Technologies and Expression Analysis (LTEA) Assay for Paternally Expressed 10 (PEG10) using HepaRG (AID 2283520)
Procedure, shortened: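 Differentiated HepaRG cells exposed 48 h in serum-free induction medium to eight half-log concentrations topping at 100 uM, 0.5% DMSO, in duplicate. PEG10 mRNA quantified by TaqMan qRT-PCR, normalized to ACTB, GAPDH and POLR2A; bidirectional fit versus DMSO.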

[3] = read-out: Nuclear factor NF-kappa-B p105 subunit (Homo sapiens) (UniProt P19838); assay: LTEA_HepaRG_NFKB1: Life Technologies and Expression Analysis (LTEA) Assay for Nuclear Factor Kappa B Subunit 1 (NFKB1) using HepaRG (AID 2283521)
Procedure, shortened: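 NFKB1 transcript was measured by TaqMan qRT-PCR on Fluidigm arrays, normalised to three housekeeping genes and fitted in both directions against 0.5% DMSO. HepaRG cells were dosed in duplicate for 48 h in serum-free induction medium, eight half-log steps from 100 uM.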

[4] = read-out: Protein phosphatase 2A (PPP2R4), PTPA (gene 5524); assay: LTEA_HepaRG_PPP2R4: Life Technologies and Expression Analysis (LTEA) Assay for Protein phosphatase 2A (PPP2R4) using HepaRG (AID 2283522)
Procedure, shortened: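 Differentiated human HepaRG cells in serum-free induction medium were exposed 48 h to 8 concentrations (top 100 µM, half-log steps, duplicate) in 0.5% DMSO. PPP2R4 mRNA was measured by TaqMan qRT-PCR, normalised to ACTB, GAPDH and POLR2A, and fitted bidirectionally versus DMSO.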

[5] = read-out: Phosphatase and tensin (PTEN), PTEN (gene 5728); assay: LTEA_HepaRG_PTEN: Life Technologies and Expression Analysis (LTEA) Assay for Phosphatase and tensin (PTEN) using HepaRG (AID 2283523)
Procedure, shortened: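 Read-out is PTEN transcript level by multiplexed TaqMan qRT-PCR after 48 h chemical treatment of human HepaRG cultures in serum-free induction medium. Concentrations spanned 100 uM downward in half-log steps, 0.5% DMSO throughout; activity fitted in both directions against vehicle.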

[6] = read-out: solute carrier (SLC22A1), SLC22A1 (gene 6580); assay: LTEA_HepaRG_SLC22A1: Life Technologies and Expression Analysis (LTEA) Assay for solute carrier (SLC22A1) using HepaRG (AID 2283524)
Procedure, shortened: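 HepaRG (human liver line), 48 h dosing in serum-free induction medium; 8 conc., half-log down from 100 uM, 0.5% DMSO vehicle, duplicates. Endpoint: SLC22A1 mRNA, qRT-PCR, housekeeping-normalized; gain/loss fit vs DMSO.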

[7] = read-out: Pyruvate Dehydrogenase Kinase 4 (PDK4), PDK4 (gene 5166); assay: LTEA_HepaRG_PDK4: Life Technologies and Expression Analysis (LTEA) Assay for Pyruvate Dehydrogenase Kinase 4 (PDK4) using HepaRG (AID 2283525)
Procedure, shortened: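 In this multiplexed human HepaRG expression assay, cells are treated 48 h with test chemicals across an eight-point range starting at 100 uM. PDK4 mRNA changes, normalized to ACTB/GAPDH/POLR2A, are fitted in both directions relative to vehicle.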

[8] = read-out: Nuclear factor erythroid 2-related factor 2 (Homo sapiens) (UniProt Q16236); assay: LTEA_HepaRG_NFE2L2: Life Technologies and Expression Analysis (LTEA) Assay for Nuclear factor erythroid 2-related factor 2 (NFE2L2) Transcription Factor using HepaRG (AID 2283527)
Procedure, shortened: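 Transcript level of NFE2L2 is the read-out, measured by microfluidic TaqMan qRT-PCR and normalized to three housekeeping genes. Human HepaRG cultures received test chemical for 48 h at up to 100 uM in half-log steps. Gain or loss of signal is fitted relative to 0.5% DMSO.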

[9] = read-out: succinate dehydrogenase complex iron sulfur subunit B (SDHB), SDHB (gene 6390); assay: LTEA_HepaRG_SDHB: Life Technologies and Expression Analysis (LTEA) Assay for succinate dehydrogenase complex iron sulfur subunit B (SDHB) using HepaRG (AID 2283528)
Procedure, shortened: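 SDHB transcript level read by TaqMan qRT-PCR, housekeeping-normalised (ACTB, GAPDH, POLR2A), after 48 h chemical treatment of plated HepaRG cells; eight concentrations top 100 uM, half-log steps, 0.5% DMSO, duplicates; fitted both directions against DMSO.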

[10] = read-out: Signal transducer and activator of transcription 3 (Homo sapiens) (UniProt P40763); assay: LTEA_HepaRG_STAT3: Life Technologies and Expression Analysis (LTEA) Assay for Signal transducer and activator of transcription (STAT3) using HepaRG (AID 2283529)
Procedure, shortened: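 Read-out is STAT3 mRNA level by qRT-PCR, normalized to three housekeeping genes, in human HepaRG liver cells treated for 48 h. Concentrations ran from 100 uM downward in half-log steps; curves were fitted for gain or loss relative to 0.5% DMSO.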

[11] = read-out: sulfotransferase 2A1 (SULT2A1), SULT2A1 (gene 6822); assay: LTEA_HepaRG_SULT2A1: Life Technologies and Expression Analysis (LTEA) Assay for sulfotransferase 2A1 (SULT2A1) using HepaRG (AID 2283531)
Procedure, shortened: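 HepaRG human liver cells, 48 h exposure in serum-free induction medium to 8 half-log concentrations topping at 100 µM (0.5% DMSO), duplicate wells. SULT2A1 mRNA measured by TaqMan qRT-PCR, normalized to ACTB/GAPDH/POLR2A; bidirectional fit against DMSO.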

[12] = read-out: Transforming Growth Factor (TGFB1), TGFB1 (gene 7040); assay: LTEA_HepaRG_TGFB1: Life Technologies and Expression Analysis (LTEA) Assay for Transforming Growth Factor (TGFB1) Transporter using HepaRG (AID 2283533)
Procedure, shortened: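 Differentiated HepaRG cells exposed 48 hr in serum-free induction medium to eight half-log concentrations up to 100 uM (0.5% DMSO), duplicate; TGFB1 mRNA by TaqMan qRT-PCR normalised to ACTB, GAPDH, POLR2A; bidirectional fit against DMSO.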

TIMP1, TIMP1 (gene 7076) = assay: LTEA_HepaRG_TIMP1: Life Technologies and Expression Analysis (LTEA) Assay for TIMP1 using HepaRG (AID 2283534)
Procedure, shortened: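 Differentiated HepaRG cells exposed 48 h in serum-free induction medium, duplicates, eight half-log concentrations from 100 uM in 0.5% DMSO. TIMP1 mRNA by qRT-PCR normalized to ACTB, GAPDH, POLR2A; bidirectional fitting against DMSO.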

[13] = read-out: Tumor necrosis factor receptor 1 (TNFRSF1A), TNFRSF1A (gene 7132); assay: LTEA_HepaRG_TNFRSF1A: Life Technologies and Expression Analysis (LTEA) Assay for Tumor necrosis factor receptor 1 (TNFRSF1A) using HepaRG (AID 2283535)
Procedure, shortened: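 Differentiated HepaRG cells in serum-free induction medium, exposed 48 h in duplicate to 8 half-log concentrations up to 100 uM in 0.5% DMSO. TNFRSF1A mRNA by Fluidigm TaqMan qRT-PCR, normalized to ACTB, GAPDH, POLR2A; bidirectional fit.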

[14] = read-out: Thyroid Hormone Responsive (THRSP), THRSP (gene 7069); assay: LTEA_HepaRG_THRSP: Life Technologies and Expression Analysis (LTEA) Assay for Thyroid Hormone Responsive (THRSP) using HepaRG (AID 2283536)
Procedure, shortened: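 mRNA induction or loss relative to 0.5% DMSO vehicle was fitted bidirectionally across an eight-point curve whose highest exposure was 100 uM. Human HepaRG liver cells received chemicals in duplicate over 48 h before RNA extraction.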

[15] = read-out: Cellular tumor antigen p53 (Homo sapiens) (UniProt P04637); assay: LTEA_HepaRG_TP53: Life Technologies and Expression Analysis (LTEA) Assay for Tumor Protein P53 (TP53) using HepaRG (AID 2283537)
Procedure, shortened: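 TP53 transcript measured by qRT-PCR, normalized to three housekeeping genes, after 48 h treatment of human HepaRG cultures with chemicals from 100 uM downward in half-log steps (0.5% DMSO vehicle, serum-free induction medium). Up- or down-regulation fitted against DMSO.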

[16] = read-out: Transforming Growth Factor (TGFA), TGFA (gene 7039); assay: LTEA_HepaRG_TGFA: Life Technologies and Expression Analysis (LTEA) Assay for Transforming Growth Factor (TGFA) using HepaRG (AID 2283532)
Procedure, shortened: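 HepaRG (human liver line), 48 h exposure, 8 conc. half-log down from 100 uM, 0.5% DMSO vehicle, duplicates; serum-free induction medium. TGFA mRNA by TaqMan qRT-PCR, ACTB/GAPDH/POLR2A normalization; gain/loss fit vs DMSO.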

[17] = read-out: solute carrier (SLCO1B1), SLCO1B1 (gene 10599); assay: LTEA_HepaRG_SLCO1B1: Life Technologies and Expression Analysis (LTEA) Assay for solute carrier (SLCO1B1) using HepaRG (AID 2283530)
Procedure, shortened: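 Differentiated human HepaRG cells were exposed for 48 h in serum-free induction medium to eight half-log concentrations, top 100 uM, in 0.5% DMSO. SLCO1B1 mRNA was measured by qRT-PCR, normalized to ACTB, GAPDH and POLR2A, and fitted bidirectionally against DMSO.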

Measured: AC50

Nuclear factor erythroid 2-related factor 2 (Homo sapiens), sequence (Q16236 whole entry, looked up): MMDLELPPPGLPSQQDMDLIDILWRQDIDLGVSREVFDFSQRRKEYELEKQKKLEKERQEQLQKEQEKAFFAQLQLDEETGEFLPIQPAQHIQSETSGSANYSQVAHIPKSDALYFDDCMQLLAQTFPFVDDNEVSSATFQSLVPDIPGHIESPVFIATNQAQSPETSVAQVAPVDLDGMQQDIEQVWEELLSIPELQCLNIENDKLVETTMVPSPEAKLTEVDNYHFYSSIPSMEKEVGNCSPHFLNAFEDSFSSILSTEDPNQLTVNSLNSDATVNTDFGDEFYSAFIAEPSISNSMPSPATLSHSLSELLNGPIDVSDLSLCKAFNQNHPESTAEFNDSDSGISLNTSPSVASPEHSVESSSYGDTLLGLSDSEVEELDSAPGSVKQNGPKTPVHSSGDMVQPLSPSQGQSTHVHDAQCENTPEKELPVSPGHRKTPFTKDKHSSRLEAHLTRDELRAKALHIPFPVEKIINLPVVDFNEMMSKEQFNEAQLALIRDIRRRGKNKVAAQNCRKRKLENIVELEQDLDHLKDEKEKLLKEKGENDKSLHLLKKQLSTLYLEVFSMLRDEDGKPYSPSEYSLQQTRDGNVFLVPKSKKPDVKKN
Nuclear factor NF-kappa-B p105 subunit (Homo sapiens), sequence (P19838 whole entry, looked up): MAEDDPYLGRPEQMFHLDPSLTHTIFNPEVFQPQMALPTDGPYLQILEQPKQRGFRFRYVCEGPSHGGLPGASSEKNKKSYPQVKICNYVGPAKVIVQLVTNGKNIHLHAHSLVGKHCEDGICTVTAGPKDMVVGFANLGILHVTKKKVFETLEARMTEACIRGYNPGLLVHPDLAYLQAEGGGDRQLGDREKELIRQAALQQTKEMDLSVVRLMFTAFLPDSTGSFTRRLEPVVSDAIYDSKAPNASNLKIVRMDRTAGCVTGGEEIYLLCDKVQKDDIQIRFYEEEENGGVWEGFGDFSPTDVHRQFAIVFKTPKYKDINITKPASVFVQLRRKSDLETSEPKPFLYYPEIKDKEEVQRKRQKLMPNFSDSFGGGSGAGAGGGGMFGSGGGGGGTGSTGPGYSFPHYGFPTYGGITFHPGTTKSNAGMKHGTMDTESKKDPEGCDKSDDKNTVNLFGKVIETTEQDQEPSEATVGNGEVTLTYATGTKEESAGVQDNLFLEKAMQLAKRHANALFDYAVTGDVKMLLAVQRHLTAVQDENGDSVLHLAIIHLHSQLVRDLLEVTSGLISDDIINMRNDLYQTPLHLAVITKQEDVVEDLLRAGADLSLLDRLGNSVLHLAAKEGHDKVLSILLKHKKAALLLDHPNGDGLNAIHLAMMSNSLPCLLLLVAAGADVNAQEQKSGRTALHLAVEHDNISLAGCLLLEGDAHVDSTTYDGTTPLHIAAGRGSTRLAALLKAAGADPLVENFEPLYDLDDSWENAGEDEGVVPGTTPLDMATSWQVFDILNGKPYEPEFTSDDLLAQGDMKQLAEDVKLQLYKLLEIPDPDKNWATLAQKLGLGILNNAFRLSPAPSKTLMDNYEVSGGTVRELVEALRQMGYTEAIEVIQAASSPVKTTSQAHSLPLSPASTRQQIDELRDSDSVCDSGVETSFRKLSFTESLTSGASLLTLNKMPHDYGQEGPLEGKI
Cellular tumor antigen p53 (Homo sapiens), sequence (P04637 whole entry, looked up): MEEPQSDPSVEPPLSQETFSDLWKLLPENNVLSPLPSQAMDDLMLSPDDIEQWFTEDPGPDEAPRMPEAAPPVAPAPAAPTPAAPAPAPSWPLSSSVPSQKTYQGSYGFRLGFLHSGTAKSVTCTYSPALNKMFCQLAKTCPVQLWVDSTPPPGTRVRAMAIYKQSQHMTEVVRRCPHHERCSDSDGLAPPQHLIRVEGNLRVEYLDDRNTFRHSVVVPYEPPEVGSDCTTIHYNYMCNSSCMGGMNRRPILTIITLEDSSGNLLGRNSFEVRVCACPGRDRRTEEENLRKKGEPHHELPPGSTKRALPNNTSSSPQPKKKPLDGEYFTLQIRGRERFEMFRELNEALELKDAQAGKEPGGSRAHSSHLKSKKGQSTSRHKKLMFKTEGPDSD
Signal transducer and activator of transcription 3 (Homo sapiens), sequence (P40763 whole entry, looked up): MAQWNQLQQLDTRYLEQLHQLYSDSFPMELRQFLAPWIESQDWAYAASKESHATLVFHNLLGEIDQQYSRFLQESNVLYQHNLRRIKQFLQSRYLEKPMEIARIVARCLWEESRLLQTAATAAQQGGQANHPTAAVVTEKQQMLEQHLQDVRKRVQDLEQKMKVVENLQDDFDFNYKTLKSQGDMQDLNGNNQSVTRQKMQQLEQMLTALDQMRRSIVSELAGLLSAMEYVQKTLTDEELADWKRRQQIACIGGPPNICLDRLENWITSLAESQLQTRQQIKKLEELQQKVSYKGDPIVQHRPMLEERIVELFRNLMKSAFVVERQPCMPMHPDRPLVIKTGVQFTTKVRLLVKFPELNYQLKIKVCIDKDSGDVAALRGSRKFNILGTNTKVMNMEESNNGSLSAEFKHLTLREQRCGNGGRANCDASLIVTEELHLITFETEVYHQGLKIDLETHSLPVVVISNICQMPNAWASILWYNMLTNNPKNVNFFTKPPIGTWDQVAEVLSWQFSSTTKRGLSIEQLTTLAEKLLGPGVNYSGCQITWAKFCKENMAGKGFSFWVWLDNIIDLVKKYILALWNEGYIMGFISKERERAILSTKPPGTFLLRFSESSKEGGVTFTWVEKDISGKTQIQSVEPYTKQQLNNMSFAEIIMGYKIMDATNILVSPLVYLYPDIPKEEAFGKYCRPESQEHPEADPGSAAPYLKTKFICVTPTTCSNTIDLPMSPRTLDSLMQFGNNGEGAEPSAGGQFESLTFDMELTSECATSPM

CC(C)(C)c1cccc(C(C)(C)C)c1O
not listed: [16] | [17]
inactive: all other assays above

CCN(CC)CCNc1ccc(CNC=O)c2sc3ccc(OC)cc3c(=O)c12
active: [1] 86.4 µM | [2] 62 µM | [4] 50 µM | [5] 50 µM | [6] 13.9 µM | [7] 44.3 µM | [8] 87 µM | [10] 83.4 µM | [11] 76 µM | [16] 12.5 µM | [13] 43.5 µM | [14] 12.8 µM | [15] 16.6 µM
inactive: MYC, MYC (gene 4609) | [9] | TIMP1, TIMP1 (gene 7076)

OC1CCC(C2CCCCC2)CC1 (configuration not stated)
not listed: [3] | [12] | [16]
inactive: all other assays above

O=c1c(-c2ccc(O)cc2)coc2cc(O)ccc12
not listed: [1] | [12] | [17]
inactive: all other assays above

CCc1nn(C2CCCCC2)c2cc(C3(C#N)CCC(C(=O)O)CC3)ccc12 (configuration not stated)
active: MYC, MYC (gene 4609) 50 µM | [2] 12.8 µM | [4] 11.4 µM | [6] 72.6 µM | [7] 33.6 µM | [8] 50 µM | [11] 80.4 µM | [16] 65.5 µM | TIMP1, TIMP1 (gene 7076) 33.8 µM | [14] 79.3 µM | [15] 50 µM
inactive: [1] | [3] | [5] | [9] | [10] | [13]
